{
  "source": "PubChem BioAssay AID1240",
  "about": "(Sanford-Burnham Center for Chemical Genomics, 2008)",
  "note": "Where “and” joins values, the source holds several entries; their conditions need not be identical. Identical values can stand only once. The campaign covered roughly 50,000 compounds. About 800 (1.6%) showed an effect of 50% or more. For the sample, strong results were picked, then their nearest neighbours and some compounds at random.",
  "data": [
    {"molecular_target": "Bcl-2-like protein 10 (Homo sapiens) (UniProt Q9HD36)", "sequence (Q9HD36 whole entry, looked up)": "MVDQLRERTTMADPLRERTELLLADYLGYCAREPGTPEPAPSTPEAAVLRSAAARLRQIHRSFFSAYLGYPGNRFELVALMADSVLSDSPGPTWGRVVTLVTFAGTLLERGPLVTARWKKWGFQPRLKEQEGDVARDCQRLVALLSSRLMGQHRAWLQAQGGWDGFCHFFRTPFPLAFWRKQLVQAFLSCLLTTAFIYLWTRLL", "assay": "TR3 peptide-Bcl-B binding displacers, biochemical primary FP assay, phenotype converters (AID 1240);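 note: 0% = Bcl-B with tracer peptide and DMSO and 100% = tracer peptide lacking Bcl-B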", "conditions": "GST-Bcl-B / FITC-TR3 peptide fluorescence polarization; stronger effect = higher value; compound at 3.75 mg/L", "values": [
      {"smiles": "CCOc1ccc(N2C(=O)NC(=O)/C(=C\\c3ccc(C)o3)C2=O)cc1", "displacement": "11.6%"},
      {"smiles": "COc1ccccc1-n1c(/C=C/c2ccc(O)cc2)nc2ccccc2c1=O", "displacement": "119%"},
      {"smiles": "O=c1oc2ccccc2c2c1C(c1ccc(Cl)cc1)c1c(c3ccccc3oc1=O)O2", "displacement": "10.3%"},
      {"smiles": "C=CCc1cc(/C=C2\\C(=O)NC(=O)N(c3cc(C)cc(C)c3)C2=O)cc(OC)c1O", "displacement": "-5.3%"},
      {"smiles": "CC(C(=O)c1ccc(Cl)cc1Cl)n1cncn1", "note": "(centres undefined)", "displacement": "-2.3%"},
      {"smiles": "O=C(CF)NC(Nc1ccc(Br)cc1)C(Cl)(Cl)Cl", "note": "(centres undefined)", "displacement": "8.3%"},
      {"smiles": "COc1ccc(CN2C(=O)NC(=O)/C(=C\\c3ccoc3)C2=O)cc1", "displacement": "-114%"},
      {"smiles": "COc1ccc(-n2c(/C=C/c3ccco3)nc3ccccc3c2=O)cc1", "displacement": "-27.1%"},
      {"smiles": "CCn1cc(C=C2C(=O)NC(=O)NC2=O)c2ccccc21", "displacement": "12.6%"},
      {"smiles": "Cn1cc(/C=C2\\C(=O)NC(=O)N(Cc3ccccc3)C2=O)c2ccccc21", "displacement": "99.3%"},
      {"smiles": "O=C1NC(=O)C(=Cc2ccc(-c3ccc([N+](=O)[O-])cc3Cl)o2)C(=O)N1", "displacement": "66.8%"},
      {"smiles": "COc1ccc(C=C2C(=O)NC(=O)NC2=O)cc1OCc1ccc(Cl)cc1Cl", "displacement": "150%"},
      {"smiles": "CCCCn1c(=O)c(C(=O)Nc2ccc(I)cc2)c(O)c2ccccc21", "displacement": "7.1%"},
      {"smiles": "CCOc1ccc(N2C(=O)/C(=C/c3cc(Cl)ccc3O)C(=O)NC2=S)cc1", "displacement": "0.4%"},
      {"smiles": "CN1C(=O)NC(=O)/C(=C/c2ccc(-c3ccccc3[N+](=O)[O-])o2)C1=O", "displacement": "35.6%"},
      {"smiles": "COc1cccc(-n2c(/C=C/c3ccco3)nc3ccccc3c2=O)c1", "displacement": "106%"},
      {"smiles": "O=C(ON1CC1(C(F)(F)F)C(F)(F)F)c1ccccc1", "note": "(centres undefined)", "displacement": "3.2%"},
      {"smiles": "O=[N+]([O-])/C=C/c1ccccc1OCc1ccc(Cl)cc1Cl", "displacement": "4.5%"},
      {"smiles": "COc1ccccc1-n1c(/C=C/c2ccco2)nc2ccccc2c1=O", "displacement": "-36%"},
      {"smiles": "COc1ccc(OC)c(N2C(=O)CC(=O)NC2=O)c1", "displacement": "-5.1%"},
      {"smiles": "COc1cccc(-n2c(/C=C/c3ccc(O)c(O)c3)nc3ccccc3c2=O)c1", "displacement": "27.7%"},
      {"smiles": "Cc1ccccc1-n1c(=S)[nH]c2ccccc2c1=O", "displacement": "-11% and -8.7%"},
      {"smiles": "O=C1C(=Cc2ccc(-c3ccccc3[N+](=O)[O-])o2)C(=O)N(c2ccccc2)C(=S)N1c1ccccc1", "displacement": "16.4%"},
      {"smiles": "CN1C(=O)NC(=O)/C(=C\\c2ccc([N+](=O)[O-])o2)C1=O", "displacement": "17.3%"},
      {"smiles": "CN1C(=O)NC(=O)/C(=C\\c2cc3c(cc2Cl)OCO3)C1=O", "displacement": "0.4%"},
      {"smiles": "CN1C(=O)NC(=O)/C(=C\\c2ccc(C(=O)O)cc2)C1=O", "displacement": "1.8%"},
      {"smiles": "O=c1[nH]c2ccccc2c(=O)n1-c1ccccc1", "displacement": "-12.7%"},
      {"smiles": "COc1ccc(N2C(=O)NC(=O)/C(=C/c3cc4c(cc3Cl)OCO4)C2=O)cc1", "displacement": "81.5%"},
      {"smiles": "Cc1nc2cc([N+](=O)[O-])ccc2c(=O)n1-c1ccc(Cl)cc1", "displacement": "71.3%"},
      {"smiles": "O=C1NC(=O)N(Cc2ccccc2)C(=O)/C1=C/c1ccc2c(c1)OCO2", "displacement": "13.8%"},
      {"smiles": "COc1ccccc1-n1c(/C=C/c2ccccc2O)nc2ccccc2c1=O", "displacement": "-6%"},
      {"smiles": "Cc1cc(C=C2C(=O)NC(=S)NC2=O)c(C)n1-c1ccccc1", "displacement": "104%"},
      {"smiles": "COc1ccc(OC)c(-n2c(O)c(C=C3C=Nc4ccccc43)c(=O)[nH]c2=O)c1", "displacement": "118%"},
      {"smiles": "COc1ccc(C=C2C(=O)NC(=S)NC2=O)cc1OCc1ccccc1Cl", "displacement": "8.2%"},
      {"smiles": "COc1cc(C=C2C(=O)N(C)C(=O)N(C)C2=O)ccc1OCCOc1ccccc1", "displacement": "54.3%"},
      {"smiles": "O=C1NC(=O)N(Cc2ccccc2)C(=O)/C1=C\\C=C\\c1ccco1", "displacement": "11.3%"},
      {"smiles": "COc1cc(OC)c(OC)cc1CN1CCN(C(=O)COc2ccccc2)CC1", "displacement": "-13.1%"},
      {"smiles": "O=C1NC(=O)N(c2cccc(Br)c2)C(=O)/C1=C/c1ccco1", "displacement": "5.2%"},
      {"smiles": "O=c1c2ccccc2[nH]c(=S)n1-c1ccccc1", "displacement": "-9.7%"},
      {"smiles": "O=C1NC(=O)C(=Cc2ccc3c(c2)OCO3)C(=O)N1", "displacement": "0.3%"},
      {"smiles": "O=C(O)Cn1cc(/C=C2\\C(=O)NC(=O)N(c3ccc(Cl)cc3)C2=O)c2ccccc21", "displacement": "-16.9%"},
      {"smiles": "COc1ccc(N2C(=O)NC(=O)/C(=C/c3ccc(-c4cccc(Cl)c4)o3)C2=O)cc1", "displacement": "69%"},
      {"smiles": "Cc1cc(C=C2C(=O)NC(=O)NC2=O)c(C)n1-c1ccc(N(C)C)cc1", "displacement": "0.1%"},
      {"smiles": "CN(C)c1ccc(/C=C2\\C(=O)NC(=O)N(c3ccccc3Cl)C2=O)cc1", "displacement": "9.7%"},
      {"smiles": "Cc1ccc(N2C(=O)CC(=O)NC2=S)cc1", "displacement": "5.6%"},
      {"smiles": "Cc1cc(C=C2C(=O)NC(=O)NC2=O)c(C)n1C", "displacement": "2.4%"},
      {"smiles": "COc1ccc(Br)cc1CN1CCN(C(=O)COc2ccccc2)CC1", "displacement": "2.5%"},
      {"smiles": "O=Cc1cn(Cc2ccc(Br)cc2)c2ccccc12", "displacement": "0.2%"},
      {"smiles": "CN1C(=O)NC(=O)/C(=C/c2ccc(I)o2)C1=O", "displacement": "9.2%"},
      {"smiles": "Clc1ccccc1CNCCc1c[nH]c2ccccc12", "displacement": "2%"},
      {"smiles": "O/N=C1/C(=C/c2ccccc2)N2CCC1CC2", "displacement": "10.6%"},
      {"smiles": "CN=C(C)c1c(O)n(C)c(=S)n(C)c1=O", "displacement": "8.8%"},
      {"smiles": "O=C(Cn1c[n+]([N-][N+](=O)[O-])cn1)Nc1ccc([N+](=O)[O-])cc1", "displacement": "16.4%"},
      {"smiles": "CCc1ccc(/C=C2/C(=O)NC(=O)N(c3ccc(OC)cc3)C2=O)cc1", "displacement": "-18.1%"},
      {"smiles": "CN1C(=O)C(=Cc2cn(Cc3ccc(F)cc3)c3ccccc23)C(=O)N(C)C1=O", "displacement": "138%"},
      {"smiles": "O=C(Nc1ccc(Cl)c(-c2nc3ncccc3o2)c1)c1cccc(OCc2ccccc2)c1", "displacement": "-2.6%"},
      {"smiles": "COC(=O)COc1ccc(/C=C2\\C(=O)NC(=S)N(c3ccc(C)cc3)C2=O)cc1OC", "displacement": "-13.5%"},
      {"smiles": "O=C1NC(=O)C(=Cc2ccccc2)C(=O)N1", "displacement": "-4.2%"},
      {"smiles": "Cc1ccc(-c2nc3ccccc3c(=O)n2-c2nccs2)cc1", "displacement": "-0.6%"},
      {"smiles": "Cc1nc2ccccc2c(=O)n1-c1ccc([N+](=O)[O-])cc1", "displacement": "11.9%"},
      {"smiles": "Cc1cc(C=C2C(=O)NC(=S)NC2=O)c(C)n1-c1ccc(F)cc1", "displacement": "3.8%"},
      {"smiles": "CSc1nc2ccccc2c(=O)n1-c1cccc(C)c1", "displacement": "-6.2%"},
      {"smiles": "N#CC(C#N)=Cc1cccc2ccccc12", "displacement": "5.7%"},
      {"smiles": "Cc1cc(/C=C2\\C(=O)NC(=S)N(c3ccccc3F)C2=O)c(C)n1C", "displacement": "14.1%"},
      {"smiles": "O=C1Nc2ccccc2/C1=C/c1nc2ccc(I)cc2c(=O)n1-c1ccccc1", "displacement": "4.5%"},
      {"smiles": "COc1ccccc1-n1c(/C=C/c2ccc(O)c(O)c2)nc2ccccc2c1=O", "displacement": "-24.6%"},
      {"smiles": "Cc1ccccc1-n1c(CN2C(=O)c3ccccc3C2=O)nc2ccccc2c1=O", "displacement": "-9.6%"},
      {"smiles": "O=C(Cc1ccccc1)N1CCN(Cc2cccnc2)CC1", "displacement": "9.9%"},
      {"smiles": "CN1C(=O)C(=Cc2ccccc2Cl)C(=O)N(C)C1=O", "displacement": "-0.3%"},
      {"smiles": "O=c1c2ccccc2nc(-c2ccccc2F)n1-c1cccc(Cl)c1", "displacement": "-2.3%"},
      {"smiles": "COc1ccc(-c2ccc(C=C3C(=O)NC(=S)NC3=O)o2)c([N+](=O)[O-])c1", "displacement": "34.1%"},
      {"smiles": "COC(=O)C(=O)/C(=C\\c1ccc(-c2ccccc2[N+](=O)[O-])o1)C(=O)c1ccccc1", "displacement": "56.7%"},
      {"smiles": "Cc1cc(/C=C2\\C(=O)NC(=O)N(C)C2=O)c(C)n1-c1ccc2c(c1)OCO2", "displacement": "107%"},
      {"smiles": "COc1ccc(N2C(=O)NC(=O)/C(=C/c3ccc(SC)cc3)C2=O)cc1", "displacement": "-9.4%"},
      {"smiles": "COc1ccccc1CN1CCN(Cc2ccccc2F)CC1", "displacement": "-5.2%"},
      {"smiles": "CN1C(=O)NC(=O)/C(=C/c2cn(C)c3ccccc23)C1=O", "displacement": "108%"},
      {"smiles": "COc1cccc(CN2CCNCC2)c1OC", "displacement": "15.6%"},
      {"smiles": "O=[N+]([O-])c1ccc(CNCCc2cccc(F)c2)cc1", "displacement": "2.2%"},
      {"smiles": "CC(C)c1ccc(N2C(=O)CC(=O)NC2=O)cc1", "displacement": "-5.9%"},
      {"smiles": "COc1cccc(N2C(=O)CC(=O)NC2=O)c1", "displacement": "-8.2%"},
      {"smiles": "COc1ccc(CN2CCN(C(=O)Cc3ccccc3)CC2)cc1Br", "displacement": "-10%"},
      {"smiles": "CN1C(=O)NC(=O)/C(=C/c2ccc(-c3cccc([N+](=O)[O-])c3)o2)C1=O", "displacement": "-20.5%"},
      {"smiles": "Cc1ccc(N2C(=O)NC(=O)/C(=C\\c3cn(CC(=O)O)c4ccccc34)C2=O)cc1", "displacement": "183%"},
      {"smiles": "Cc1cc(Cl)ccc1OCC(=O)N1CCN(C)CC1", "displacement": "-6.7%"}
    ]}
  ]
}
